{"source": "PubChem BioAssay (Tox21)", "note": "Inconclusive results are not listed. Values without a mark were called inactive. Calls follow the shape of the dose curve; as a rule, active = well fitted curve in the direction sought with a large enough effect in the repeat runs; inconclusive = weak or mixed curves; inactive = no such curve, though single readings can be large; an effect the other way counts as inactive or inconclusive. % is scaled to controls: 0 for no effect and ±100 for the full control effect.", "data": [{"test": "A CellTox Green Cytotoxicity Assay to monitor cytotoxicity in HEK293 cells - 16 hour (AID 1224888); also: nearly all actives have a fitted effect of over 35% in size", "conditions": "CellTox Green fluorescence, active compounds read high; series mostly up to 76.8 µM; activity change: at the top concentration", "in_short": "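Dead-cell fluorescence measured kinetically: asymmetric cyanine dye, HEK293, 600 cells/well, 5 h settle, 23 nL cpd/DMSO, 37 C, reads 0–40 h every 8 h.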", "values": [{"smiles": "O=C(CCNNC(=O)c1ccncc1)NCc1ccccc1", "activity change": "0.0101% [at 35.3 µM]"}, {"smiles": "CC(C)NCC(O)COc1ccc(COCCOC(C)C)cc1", "note": "(stereo not drawn)", "activity change": "5.3% [at 35.3 µM]"}, {"smiles": "O=C(O)c1cc(Br)c(O)c(Br)c1", "activity change": "-11.9%"}, {"smiles": "C[Si](C)=O", "activity change": "1.45% [at 6.97 µM]"}, {"smiles": "Oc1ccccc1-c1nnco1", "activity change": "-9.23% [at 35.3 µM]"}, {"smiles": "O=C1c2ccccc2C(=O)C1c1ccccc1", "activity change": "-6.83% [at 35.3 µM]"}, {"smiles": "Cc1cccc(C)c1NC(=O)c1ccccc1C(=O)O", "activity change": "-0.236% [at 35.3 µM]"}, {"smiles": "Oc1cn2c(n1)Nc1ccc(Cl)c(Cl)c1C2", "activity change": "-3.07% [at 15.8 µM]"}, {"smiles": "c1ccc2c(c1)ccc1c3ccccc3ccc21", "activity change": "-0.475% [at 35.3 µM]"}, {"smiles": "CC(C)CCCC(C)(C)O", "activity change": "3.57%"}, {"smiles": "CCCCCCCCSCC", "activity change": "-0.955%"}, {"smiles": "COc1cc2c(cc1OC)[C@@H]1CC(=O)[C@@H](CC(C)C)CN1CC2", "activity change": "0.858% [at 35.3 µM]"}, {"smiles": "COC(=O)c1ccccc1C(=O)c1ccc(OCCN2CCCCC2)cc1", "activity change": "0.463% [at 35.3 µM]"}, {"smiles": "COc1cc(C(=S)N2CCOCC2)cc(OC)c1OC", "activity change": "1.22% [at 35.3 µM]"}, {"smiles": "CC(N)C(=O)OC(C)(C)Cc1ccc(Cl)cc1", "note": "(stereo not drawn)", "activity change": "-13.4% [at 35.3 µM]"}, {"smiles": "CCCCCCCCCCCCCC", "activity change": "-8.81%"}, {"smiles": "CCCCCCN", "activity change": "-0.059%"}, {"smiles": "CN(C)c1ccc(C=O)cc1", "activity change": "-10.4%"}, {"smiles": "O=S(=O)(O)c1cc(O)c2ccc(Nc3ccccc3)cc2c1", "activity change": "3.34%"}, {"smiles": "CCCCOCCOC(=O)COc1nc(Cl)c(Cl)cc1Cl", "activity change": "22.2%"}, {"smiles": "CN(CCOc1ccc(NS(C)(=O)=O)cc1)CCc1ccc(NS(C)(=O)=O)cc1", "activity change": "-0.946% [at 35.3 µM]"}, {"smiles": "C=COCCOCCOCCOC=C", "activity change": "0.0307%"}, {"smiles": "O=C(CCN1CCN(CCO)CC1)N1c2ccccc2Sc2ccc(C(F)(F)F)cc21", "activity change": "6.38% [at 35.3 µM]"}, {"smiles": "CC(C)CC(C)CC(C)CC(C)COC(=O)c1ccccc1C(=O)OCC(C)CC(C)CC(C)CC(C)C", "note": "(stereo not drawn)", "activity change": "2.55%"}, {"smiles": "C=CC(OCC)OCC", "activity change": "3.58%"}, {"smiles": "CC(=O)CCCCn1c(=O)c2c(ncn2C)n(C)c1=O", "activity change": "-0.661% [at 35.3 µM]"}, {"smiles": "Cc1ccc2c(c1)OCC(=O)CO2", "activity change": "-5.78%"}, {"smiles": "CC1(C)S[C@@H]2[C@H](N=CN3CCCCCC3)C(=O)N2[C@H]1C(=O)O", "activity change": "-2.96% [at 35.3 µM]"}, {"smiles": "O=C(OCC1(COC(=O)c2cccnc2)CCCC(COC(=O)c2cccnc2)(COC(=O)c2cccnc2)C1O)c1cccnc1", "activity change": "10.9% [at 35.3 µM]"}, {"smiles": "Cc1ccccc1N=O", "activity change": "-11.5%"}, {"smiles": "O=C(O)c1ccc(Cl)cc1Cl", "activity change": "-0.258%"}]}, {"test": "qHTS RealTime-Glo MT Cell Viability Assay in HepG2 cells - 0 hour (AID 1224889); also: nearly all actives have a fitted effect of over 50% in size", "conditions": "RealTime-Glo luminescence; series mostly up to 76.8 µM; activity change, negative = cytotoxicity: at the top concentration", "in_short": "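qHTS, HepG2, 600 cells/well, RealTime-Glo (NanoLuc + prosubstrate) added with cells; 5 h preincubation; DMSO compound addition; 37 C; luminescence at 0/8/16/24/32/40 h.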", "values": [{"smiles": "C[Si](C)=O", "activity change, negative = cytotoxicity": "8.65% [at 6.97 µM]"}, {"smiles": "O=C1c2ccccc2C(=O)C1c1ccccc1", "activity change, negative = cytotoxicity": "3.66% [at 35.3 µM]"}, {"smiles": "Cc1cccc(C)c1NC(=O)c1ccccc1C(=O)O", "activity change, negative = cytotoxicity": "1.31% [at 35.3 µM]"}, {"smiles": "c1ccc2c(c1)ccc1c3ccccc3ccc21", "activity change, negative = cytotoxicity": "-0.781% [at 35.3 µM]"}, {"smiles": "CN(C)c1ccc(C=O)cc1", "activity change, negative = cytotoxicity": "-0.565%"}, {"smiles": "CN(CCOc1ccc(NS(C)(=O)=O)cc1)CCc1ccc(NS(C)(=O)=O)cc1", "activity change, negative = cytotoxicity": "6.54% [at 35.3 µM]"}, {"smiles": "O=C(CCN1CCN(CCO)CC1)N1c2ccccc2Sc2ccc(C(F)(F)F)cc21", "activity change, negative = cytotoxicity": "13.5% [at 35.3 µM]"}, {"smiles": "CC(C)CC(C)CC(C)CC(C)COC(=O)c1ccccc1C(=O)OCC(C)CC(C)CC(C)CC(C)C", "note": "(stereo not drawn)", "activity change, negative = cytotoxicity": "3.77%"}, {"smiles": "CC(=O)CCCCn1c(=O)c2c(ncn2C)n(C)c1=O", "activity change, negative = cytotoxicity": "0.962% [at 35.3 µM]"}, {"smiles": "Cc1ccc2c(c1)OCC(=O)CO2", "activity change, negative = cytotoxicity": "0.951%"}, {"smiles": "O=C(OCC1(COC(=O)c2cccnc2)CCCC(COC(=O)c2cccnc2)(COC(=O)c2cccnc2)C1O)c1cccnc1", "activity change, negative = cytotoxicity": "-5.79% [at 35.3 µM]"}, {"smiles": "Cc1ccccc1N=O", "activity change, negative = cytotoxicity": "-0.737%"}]}]}
